{"source": "PubChem BioAssay AID1159506", "about": "(National Center for Advancing Translational Sciences (NCATS), 2015)", "note": "Over roughly 59,000 sequences, the read-out has its median near -0.00055; the lowest 2% begin near -2. Shown is part of a subset that was picked to be rich in the lowest values."}
{"assay": "Identification of proteins required for the processing of the EWS-FLI1 nascent transcript;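 also: robust z of luciferase light less the median z of siRNAs with the same seed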", "details": "TC32 Ewing sarcoma NR0B1-luc vs CMV-luc (EWS-FLI1 target promoter against control promoter), 48 h; screened at 20 nM (by protocol)", "procedure": "Ewing sarcoma (ES) cells depend on the EWS-FLI1 fusion transcription factor for cell survival. Using an assay of EWS-FLI1 activity and genome-wide siRNA screening we have identified proteins required for the processing of the EWS-FLI1 nascent transcript. Parallel genome-wide siRNA-mediated RNAi screens were conducted in Ewing sarcoma TC32 cell lines expressing a luciferase (luc) reporter protein driven by either the promoter of the EWS-FLI1 target gene NR0B1 (TC32-NR0B1-luc) or the CMV promoter (TC32-CMV-luc). Luciferase activity was assessed 48 hours post siRNA-transfection.\nTwenty microl of serum-free media containing Lipofectamine RNAiMax (0.05 microl) was added to wells containing siRNA (0.8 pmol). Lipid and siRNA were allowed to complex for 45 min at ambient temperature before addition of 600 cells in RPMI-1640, 20% FBS to yield final transfection mixtures containing 20 nM siRNA in RPMI-1640, 10% FBS. Luciferase expression was measured using OneGlo (Promega, Madison, WI). The genome-wide screening campaign was conducted using Ambion's human genome library version 4.1 (Ambion, Austin TX). This library targets approximately 21000 human genes, three siRNAs per gene. Each siRNA is arrayed in an individual well of a 384-well plate. Parallel transfections were conducted in TC32-NR0B1-luc and TC32-CMV-luc cell lines and luciferase expression (OneGlo, Promega) was assayed 48 h later on a PerkinElmer Envision 2104 Multilabel plate reader (PerkinElmer, Waltham, MA). Qiagen's AllStars Negative control was incorporated on all screening plates for normalization (16 wells per plate). Qiagen, Germantown, MDsiGL4 was incorporated as a positive transfection control (16 wells per plate) on all plates. […] The raw luciferase data for the NR0B1- and CMV-luc screens were normalized and z-score-MAD transformed using standard methods (Chung et al., 2008). The miRNA-like seed sequence of every siRNA was determined and the median z-score for all siRNA sequences with the same seed sequence was calculated. This z-score was subtracted from the z-score associated with each siRNA with that seed sequence to generate a seed-adjusted z-score value (Z) that was used when the results for the three siRNAs corresponding to each gene were compared (Marine et al., 2012)"}
{"sequence": "UAUUCGUUAUCAAAUUGUG against TMOD3", "seed-corrected z-score": 0.393}
{"sequence": "UUCUGGUUCACCGUCUUCC against SLC13A2", "seed-corrected z-score": -1.96}
{"sequence": "UAAUCGUUGGGAUCCAGUC against PCDHA13", "seed-corrected z-score": 0.188}
{"sequence": "UAUUCUGAGAUGCGAAGGC against SLC26A11", "seed-corrected z-score": 0.879}
{"sequence": "UGAAGUAAUGGUGAGAGGG against CRYAB", "seed-corrected z-score": 0.664}
{"sequence": "UGGUUUAUCAGUUUCAAUG against ARCN1", "seed-corrected z-score": -4.37}
{"sequence": "UAGCUGUGAACAGUACCCG against MPL", "seed-corrected z-score": -2.07}
{"sequence": "UUCUCGAUGCUUGUGGUUU against DMBX1", "seed-corrected z-score": -0.553}
{"sequence": "UUCCUUGGGCCCUAUAUGU against FAM168A", "seed-corrected z-score": -0.129}
{"sequence": "UCCUUGGACAUCAAGAGCC against C16orf91", "seed-corrected z-score": -0.516}
{"sequence": "UUGACAGUUUCCAUCAGGC against PLIN3", "seed-corrected z-score": 0.105}
{"sequence": "UCUAUGUUGACAACCUCUC against DSPP", "seed-corrected z-score": 2.05}
{"sequence": "UUUGAGGCCGUUGAGGGUG against ELAVL3", "seed-corrected z-score": -0.487}
{"sequence": "UAUUGUGCAAUUUGGUGGG against KLF13", "seed-corrected z-score": 0.422}
{"sequence": "UAUAGCUGAAUGGUCAUUG against KRTAP3-3", "seed-corrected z-score": -3.04}
{"sequence": "AACAGCUCUCUGGUAAGCG against RPS23P8", "seed-corrected z-score": -0.758}
{"sequence": "UCUGCUUGGAAAUAUCUCG against GRSF1", "seed-corrected z-score": -4.11}
{"sequence": "UGAAGUUACAUUCAGUUCU against ZFAND3", "seed-corrected z-score": 0.106}
{"sequence": "UCAAUCACACGUCUUAUGC against TRMT5", "seed-corrected z-score": 0.553}
{"sequence": "UCUGGUUAUCAGAAAACCC against PCNP", "seed-corrected z-score": 0.114}
{"sequence": "UUCCUCAUGAGCACCAUCC against TEDDM1", "seed-corrected z-score": 0.185}
{"sequence": "UGAAUAUCAACAGUCCCUC against ZNF731P", "seed-corrected z-score": 0.959}
{"sequence": "UCAUAAGUGACAAGGCUGC against DCTN2", "seed-corrected z-score": -0.548}
{"sequence": "UUCUGGAUAAACAUAUUCC against MCU", "seed-corrected z-score": -0.133}
{"sequence": "UCUGGUACUCAGAAGGUCC against COPS5", "seed-corrected z-score": 1.12}
{"sequence": "UUGCUAUCCAUGUAUAGCC against SLITRK1", "seed-corrected z-score": 0.475}
{"sequence": "UAUAGAUCAACAAAAAUAC against TRMT112", "seed-corrected z-score": 0.21}
{"sequence": "UAAGGUAAGAGCCUGUGCU against ZNF177", "seed-corrected z-score": 0.0512}
{"sequence": "AGAGUUAAUUGGUAUGUCC against GIGYF1", "seed-corrected z-score": 0.0611}
{"sequence": "UUUGUUGGAACCCAAGAGC against BLID", "seed-corrected z-score": -2.2}
{"sequence": "AAUAGAACAAGGACAGGAC against SAYSD1", "seed-corrected z-score": -1.61}
{"sequence": "AAACUAGUAACUCCUCGUC against PRDM8", "seed-corrected z-score": -2.41}
{"sequence": "UACAUGGUAAUAACUUUUC against MARCKS", "seed-corrected z-score": -0.217}
{"sequence": "UCUUCUUUAUGUACCACCG against CDC37L1", "seed-corrected z-score": 0.00159}
{"sequence": "AACGGUAGAAGCUGCAUGC against NOP58", "seed-corrected z-score": -1.46}
{"sequence": "UCUCCUUACAUAACACUUC against EPHX2", "seed-corrected z-score": 0.0978}
{"sequence": "UGAUGUCCAACACCAGUCC against ADCY3", "seed-corrected z-score": 1.37}
